Common to all, as to settings: concentration: 1 μM, replicates: in singlicate; n = 1
Test [1] relates to LCK.
Test [2] concerns LIMK1.
Test [3] has as its system LIMK2.
Test [4] deals with T1, LKB1.
T1 construct: gene STK11

Test [5] deals with T2, LOK.
T2 construct: gene STK10

In test [6] the test system is LRRK2.
Test [7] has as its system LTK.
Test [8] relates to LYN.
The test system of test [9] is T3, LZK.
T3 construct: gene MAP3K13

Test [10] concerns MAK.
Test [11] deals with MAP3K15.
The test system of test [12] is MAP3K1.
The subject of test [13] is MAP3K2.
The subject of test [14] is MAP3K3.
The subject of test [15] is MAP3K4.
In test [16] the test system is MAP4K2.
Test [17] deals with MAP4K3.
The subject of test [18] is MAP4K4.
The subject of test [19] is MAP4K5.
Test [20] deals with MAPKAPK2.
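Also: KINOMEscan kinase panel screen.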

In the case of `O=C(Nc1cccc(Oc2ccc3nc(NC(=O)C4CC4)cn3n2)c1)c1ccccc1C(F)(F)F`, the “%Inh” value in test [1] was 72%; in [2], 6%; in test [3], 7%; in [4], 0%; in test [5] it was 95.1%; in test [6] it was 0%. Also, the “%Inh” value in test [7] was found to be 39%; in test [8] it was 57%; in [9] it was 0%; in test [10], 0%; in test [11] it was 0%; in test [12] it was 0%. Besides, the “%Inh” value in [13] is 0%; in [14], 8%; in test [15], 26%; in test [16] it was 0%; in [17] it was 64%; in test [18], 8%. Besides, the “%Inh” value amounted to 29% in [19] and 0% in test [20].

With `COc1cccc(C(=O)Nc2cccc(Oc3ccc4nc(NC(=O)C5CC5)cn4n3)c2)c1`, the “%Inh” value in [1] stood at 99.2%; in test [2], 19%; in test [3] it was 23%; in test [4], 0%; in [5], 96.2%; in [6], 3%. The “%Inh” value came to 27% in test [7]; 92.9% in [8]; 0% in test [9]; 0% in test [10]; 0% in test [11]; 9% in test [12]. Further, the “%Inh” value came to 0% in test [13]; 24% in [14]; 10% in test [15]; 0% in test [16]; 69% in test [17]; 48% in test [18]. Besides, the results for the “%Inh” value in [19] and in test [20] were 49% and 0%, respectively.

Consider `Cc1cccc(NC(=O)Nc2ccc(Oc3ncnc4ccn(C)c34)cc2)c1`, for which the “%Inh” value is reported as 0% in test [1]; 7% in test [2]; 0% in test [3]; 42% in [4]; 86% in test [5]; 0% in test [6]. Moreover, the “%Inh” value in test [7] was 17%; in test [8], 7%; in [9], 0%; in test [10], 0%; in [11], 0%; in [12], 0%. Further, the “%Inh” value in test [13], in test [14], in test [15], in test [16], in test [17] and in [18] was 0% in each case. Besides, the “%Inh” value in test [19] and in [20] was 0% each time.

Regarding `CN(c1ccc(NC(=O)Nc2cc(C(F)(F)F)ccc2F)cc1)c1ccnc(Nc2ccc(S(N)(=O)=O)cc2)n1` [GW809893], the “%Inh” value in [1] was determined as 99.6%; in test [2] it was 89%; in test [3] it was 84%; in test [4] it was 0%; in [5] it was 100%; in [6] it was 72%. The “%Inh” value turned out to be 95.7% in [7]; 96.4% in [8]; 0% in test [9]; 95.7% in test [10]; 0% in test [11]; 33% in test [12]. The “%Inh” value in test [13] was 7%; in test [14] it was 15%; in [15], 72%; in test [16] it was 26%; in test [17] it was 96.8%; in [18], 97.7%. For the same molecule, the “%Inh” value is 99.2% in [19] and 0% in test [20].

In the case of `O=C(Nc1ccccc1F)NC1CCN(c2ccnc(Nc3ccc(F)cc3)n2)CC1` [GSK1379800], the “%Inh” value in test [1] is listed as 5%; in test [2] it was 0%; in [3] it was 28%; in test [4] it was 0%; in test [5], 0%; in [6], 0%. Further, the “%Inh” value was 0% in [7]; 0% in test [8]; 21% in test [9]; 23% in test [10]; 0% in [11]; 13% in [12]. Also, the “%Inh” value in [13], in test [14], in test [15], in test [16], in [17] and in test [18] was 0% throughout. Moreover, the “%Inh” value in test [19] is given as 0%; in test [20] it was 6%.

As to `COc1cccc(-c2ccc3c(NC(=O)C4CC4)n[nH]c3n2)c1` [SB-710903], the “%Inh” value in test [1] is 23%; in test [2] it was 14%; in [3], 55%; in test [4] it was 0%; in [5], 0%; in [6] it was 0%. The “%Inh” value was found to be 0% in [7]; 1% in test [8]; 47% in test [9]; 24% in [10]; 0% in test [11]; 35% in test [12]. In addition, the “%Inh” value in [13] amounted to 15%; in test [14], 0%; in [15] it was 32%; in [16] it was 0%; in [17], 0%; in test [18], 53%. Moreover, the results for the “%Inh” value in test [19] and in [20] were 3% and 16%, respectively.

As to `Cl.Cl.NCC(NCc1ccc(-c2ccnc3[nH]ccc23)s1)c1ccccc1` (stereo not shown) [GSK1321565], the “%Inh” value in test [1] is reported as 16%; in [2], 0%; in [3], 20%; in test [4], 82%; in [5], 29%; in test [6], 10%. In addition, the “%Inh” value in [7] is reported as 31%; in [8], 0%; in test [9], 40%; in test [10], 0%; in test [11], 0%; in test [12], 0%. Also, the “%Inh” value came out at 63% in [13]; 29% in test [14]; 0% in test [15]; 64% in [16]; 2% in test [17]; 0% in [18]. In addition, the “%Inh” value in test [19] and in [20] was 0% each time.

Consider `COc1cc(Nc2nccc(N3CCC(NC(=O)Nc4cccc(C(C)=O)c4)C3)n2)cc(OC)c1OC` (stereo not shown) [GSK1379753], for which the “%Inh” value was found to be 15% in test [1]; 51% in test [2]; 43% in test [3]; 0% in [4]; 20% in test [5]; 0% in test [6]. Besides, the “%Inh” value came out at 100% in [7]; 60% in test [8]; 0% in test [9]; 30% in [10]; 0% in test [11]; 1% in test [12]. Further, the “%Inh” value in test [13] turned out to be 22%; in [14], 0%; in [15] it was 0%; in test [16], 8%; in test [17], 0%; in [18], 3%. Also, the “%Inh” value in test [19] and in [20] was 0% each time.

Values taken from publication PMC5540273 (PLoS ONE, 2017).
